# Measurements as given in the supplement of paper PMC10849652.
# The full data set covers some 7,900 targets. This sample favours those with a hit. About 0.6% of all pairs of compound and target were hits. A number with no mark means an inactive call.
# Tests used:
# Assay in all cases: log2 fold change, soluble protein after heating vs DMSO (PISA); higher = thermal stabilisation; K562 cells, 10 uM, 30 min; active = over 0.2 and 3.5 SD of the protein, either way, in both replicates (recomputed)
# [1] = compound: CS(=O)(=O)c1ccc(-c2cnc(N)c(C(=O)Nc3ccccc3)n2)cc1
# How it was run: (§1)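 Thermal stability values are relative to control samples and come from duplicates. They are expressed as log2 fold changes. For measurement, K562 cells (2×10^6 cells/mL) received 10 μM compound for 30 min, and aliquots were heated for 3 min over 48°C-58°C, pooled, and extracted at 4°C in PBS with 0.5% NP-40. Soluble protein, the supernatant after 21,000xg for 90 min, was quantified by TMTpro 16plex LC-MS/MS with equalised channel sums.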
# crizotinib = compound: C[C@@H](Oc1cc(-c2cnn(C3CCNCC3)c2)cnc1N)c1c(Cl)ccc(F)c1Cl [crizotinib]
# How it was run: as §1
# [2] = compound: C[C@@H]1COCCN1C2=NC(=NC(=C2)C3(CC3)S(=O)(=O)C)C4=C5C=CNC5=CC=C4
# How it was run: as §1
# [3] = compound: C[C@H](C1=CC=C(C=C1)C(=O)NC2=C3C=CNC3=NC=C2)N
# How it was run: as §1
# duvelisib = compound: C[C@H](Nc1ncnc2nc[nH]c12)c1cc2cccc(Cl)c2c(=O)n1-c1ccccc1 [duvelisib]
# How it was run: as §1
# gandotinib = compound: Cc1cc(Nc2cc(CN3CCOCC3)c3nc(C)c(Cc4ccc(Cl)cc4F)n3n2)n[nH]1 [gandotinib]
# How it was run: as §1
# tozasertib = compound: Cc1cc(Nc2cc(N3CCN(C)CC3)nc(Sc3ccc(NC(=O)C4CC4)cc3)n2)n[nH]1 [tozasertib]
# How it was run: as §1
# [4] = compound: Cc1cc(SCc2sc(-c3ccc(C(F)(F)F)cc3)nc2C)ccc1OCC(=O)O
# How it was run: as §1
# doramapimod = compound: Cc1ccc(-n2nc(C(C)(C)C)cc2NC(=O)Nc2ccc(OCCN3CCOCC3)c3ccccc23)cc1 [doramapimod]
# How it was run: as §1
# ispinesib = compound: Cc1ccc(C(=O)N(CCCN)[C@@H](c2nc3cc(Cl)ccc3c(=O)n2Cc2ccccc2)C(C)C)cc1 [ispinesib]
# How it was run: as §1
# bafetinib = compound: Cc1ccc(NC(=O)c2ccc(CN3CC[C@H](N(C)C)C3)c(C(F)(F)F)c2)cc1Nc1nccc(-c2cncnc2)n1 [bafetinib]
# How it was run: as §1
# [5] = compound: Cc1cccc(CC(=O)N2CCc3c2ccc(-c2cn(C)c4ncnc(N)c24)c3F)n1
# How it was run: as §1
# nilotinib = compound: Cc1cn(-c2cc(NC(=O)c3ccc(C)c(Nc4nccc(-c5cccnc5)n4)c3)cc(C(F)(F)F)c2)cn1 [nilotinib]
# How it was run: as §1
# [6] = compound: Cc1nc(Nc2n[nH]c3c2CN(C(=O)N[C@H](CN(C)C)c2ccccc2)C3(C)C)c2sccc2n1
# How it was run: as §1
# dasatinib = compound: Cc1nc(Nc2ncc(C(=O)Nc3c(C)cccc3Cl)s2)cc(N2CCN(CCO)CC2)n1 [dasatinib]
# How it was run: as §1
# [7] = compound: Cc1ncc(-c2ccnc(Nc3ccc(S(C)(=O)=O)cc3)n2)n1C(C)C
# How it was run: as §1
# [8] = compound: Cn1cc(-c2ccc3c(c2)CCN3C(=O)Cc2cccc(C(F)(F)F)c2)c2c(N)ncnc21
# How it was run: as §1
# [9] = compound: Cn1cc(-c2ccc3nnc(C(F)(F)c4ccc5ncccc5c4)n3n2)cn1
# How it was run: as §1
# tipifarnib = compound: Cn1cncc1[C@@](N)(c1ccc(Cl)cc1)c1ccc2c(c1)c(-c1cccc(Cl)c1)cc(=O)n2C [tipifarnib]
# How it was run: as §1
# mubritinib = compound: FC(F)(F)c1ccc(/C=C/c2nc(COc3ccc(CCCCn4ccnn4)cc3)co2)cc1 [mubritinib]
# How it was run: as §1
# Chain of UniProt Q9ULX6 (Q9ULX6 whole entry, looked up): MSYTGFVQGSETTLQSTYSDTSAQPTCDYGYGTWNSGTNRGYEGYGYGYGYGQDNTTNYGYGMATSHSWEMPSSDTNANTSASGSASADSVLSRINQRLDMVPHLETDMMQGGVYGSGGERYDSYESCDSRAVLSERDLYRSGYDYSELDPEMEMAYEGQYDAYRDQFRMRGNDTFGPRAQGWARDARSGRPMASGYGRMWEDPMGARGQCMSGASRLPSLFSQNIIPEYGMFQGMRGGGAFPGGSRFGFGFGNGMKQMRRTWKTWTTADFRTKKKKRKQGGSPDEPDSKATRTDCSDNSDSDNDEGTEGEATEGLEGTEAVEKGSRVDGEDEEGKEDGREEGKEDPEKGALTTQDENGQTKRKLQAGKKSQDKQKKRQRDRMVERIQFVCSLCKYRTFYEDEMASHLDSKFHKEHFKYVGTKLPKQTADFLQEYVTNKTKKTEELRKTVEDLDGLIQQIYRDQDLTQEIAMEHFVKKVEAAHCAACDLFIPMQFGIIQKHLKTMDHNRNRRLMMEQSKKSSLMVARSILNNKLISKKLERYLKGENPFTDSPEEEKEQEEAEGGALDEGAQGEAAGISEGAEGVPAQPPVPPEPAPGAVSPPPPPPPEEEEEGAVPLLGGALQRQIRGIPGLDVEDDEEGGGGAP
# Chain of UniProt Q9NP58 (Q9NP58 whole entry, looked up): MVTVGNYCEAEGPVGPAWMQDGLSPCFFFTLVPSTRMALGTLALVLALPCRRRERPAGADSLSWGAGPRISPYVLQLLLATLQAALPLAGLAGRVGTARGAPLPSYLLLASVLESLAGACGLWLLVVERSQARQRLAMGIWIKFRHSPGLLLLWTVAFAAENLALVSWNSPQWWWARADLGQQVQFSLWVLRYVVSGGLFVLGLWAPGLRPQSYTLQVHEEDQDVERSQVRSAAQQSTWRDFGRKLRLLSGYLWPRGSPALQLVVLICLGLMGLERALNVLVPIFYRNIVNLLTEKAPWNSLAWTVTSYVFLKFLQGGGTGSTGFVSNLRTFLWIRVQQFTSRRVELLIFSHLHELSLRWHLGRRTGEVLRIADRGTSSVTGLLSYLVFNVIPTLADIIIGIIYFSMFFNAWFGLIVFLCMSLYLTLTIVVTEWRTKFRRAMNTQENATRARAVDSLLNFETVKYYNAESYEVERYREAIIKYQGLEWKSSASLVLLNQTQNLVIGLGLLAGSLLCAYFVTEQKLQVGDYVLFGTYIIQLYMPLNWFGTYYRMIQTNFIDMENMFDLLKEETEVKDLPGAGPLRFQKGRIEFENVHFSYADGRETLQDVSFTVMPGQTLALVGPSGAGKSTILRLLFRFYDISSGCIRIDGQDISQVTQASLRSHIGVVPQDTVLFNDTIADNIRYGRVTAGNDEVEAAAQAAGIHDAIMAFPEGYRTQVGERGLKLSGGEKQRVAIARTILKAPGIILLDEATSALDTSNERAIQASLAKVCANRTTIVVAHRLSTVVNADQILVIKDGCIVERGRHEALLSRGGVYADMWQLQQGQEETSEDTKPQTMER
# Chain of UniProt Q9NYF8 (Q9NYF8 whole entry, looked up): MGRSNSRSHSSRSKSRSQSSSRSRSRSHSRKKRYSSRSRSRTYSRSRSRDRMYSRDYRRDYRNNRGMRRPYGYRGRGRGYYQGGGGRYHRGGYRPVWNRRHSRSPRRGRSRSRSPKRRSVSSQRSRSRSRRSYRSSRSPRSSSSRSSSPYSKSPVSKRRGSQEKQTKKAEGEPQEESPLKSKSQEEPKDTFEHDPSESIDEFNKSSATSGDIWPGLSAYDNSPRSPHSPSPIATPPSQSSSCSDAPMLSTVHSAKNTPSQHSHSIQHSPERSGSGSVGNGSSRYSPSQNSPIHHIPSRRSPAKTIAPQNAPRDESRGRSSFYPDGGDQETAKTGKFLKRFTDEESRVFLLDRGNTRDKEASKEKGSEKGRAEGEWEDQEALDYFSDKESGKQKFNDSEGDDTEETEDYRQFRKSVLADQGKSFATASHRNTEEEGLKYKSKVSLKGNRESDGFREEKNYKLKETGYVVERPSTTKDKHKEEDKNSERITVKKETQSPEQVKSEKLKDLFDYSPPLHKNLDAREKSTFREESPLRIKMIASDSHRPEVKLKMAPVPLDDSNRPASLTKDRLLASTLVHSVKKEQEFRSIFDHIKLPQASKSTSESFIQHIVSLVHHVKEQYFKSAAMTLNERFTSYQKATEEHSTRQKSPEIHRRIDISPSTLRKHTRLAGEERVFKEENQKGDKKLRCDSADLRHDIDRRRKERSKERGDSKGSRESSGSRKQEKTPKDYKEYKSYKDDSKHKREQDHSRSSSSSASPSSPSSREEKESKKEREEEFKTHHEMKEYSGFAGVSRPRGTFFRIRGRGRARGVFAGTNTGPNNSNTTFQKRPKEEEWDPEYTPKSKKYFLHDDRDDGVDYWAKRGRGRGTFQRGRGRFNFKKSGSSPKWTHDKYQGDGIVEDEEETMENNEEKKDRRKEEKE
# Chain of UniProt Q07960 (Q07960 whole entry, looked up): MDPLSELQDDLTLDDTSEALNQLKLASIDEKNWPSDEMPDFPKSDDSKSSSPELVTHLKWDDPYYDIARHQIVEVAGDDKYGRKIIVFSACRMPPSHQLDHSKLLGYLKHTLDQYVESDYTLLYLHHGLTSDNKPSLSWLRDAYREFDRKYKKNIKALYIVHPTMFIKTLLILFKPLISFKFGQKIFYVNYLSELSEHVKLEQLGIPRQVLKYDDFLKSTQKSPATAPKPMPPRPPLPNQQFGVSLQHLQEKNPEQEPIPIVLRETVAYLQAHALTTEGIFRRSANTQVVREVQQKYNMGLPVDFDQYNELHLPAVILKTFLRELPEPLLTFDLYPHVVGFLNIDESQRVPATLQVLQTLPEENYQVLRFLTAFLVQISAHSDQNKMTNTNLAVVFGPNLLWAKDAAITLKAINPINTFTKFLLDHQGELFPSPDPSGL
# Chain of UniProt Q9UBL3 (Q9UBL3 whole entry, looked up): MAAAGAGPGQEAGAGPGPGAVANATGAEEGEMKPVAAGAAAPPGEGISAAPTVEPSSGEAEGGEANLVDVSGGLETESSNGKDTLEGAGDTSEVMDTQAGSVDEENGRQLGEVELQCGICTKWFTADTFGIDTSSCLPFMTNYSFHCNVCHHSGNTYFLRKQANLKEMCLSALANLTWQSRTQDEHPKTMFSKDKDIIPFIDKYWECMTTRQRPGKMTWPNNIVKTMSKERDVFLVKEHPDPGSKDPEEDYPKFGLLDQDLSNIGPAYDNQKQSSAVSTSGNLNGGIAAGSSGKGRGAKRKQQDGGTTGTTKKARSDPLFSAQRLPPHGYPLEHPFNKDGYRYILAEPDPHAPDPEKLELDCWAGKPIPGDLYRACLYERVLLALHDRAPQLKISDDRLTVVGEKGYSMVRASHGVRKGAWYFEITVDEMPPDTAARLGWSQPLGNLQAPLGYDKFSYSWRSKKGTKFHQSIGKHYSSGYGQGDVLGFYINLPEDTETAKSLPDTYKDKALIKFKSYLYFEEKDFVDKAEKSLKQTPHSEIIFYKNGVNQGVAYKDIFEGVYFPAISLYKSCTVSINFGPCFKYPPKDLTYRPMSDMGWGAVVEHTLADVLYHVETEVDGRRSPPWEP
# Chain of UniProt P08243 (P08243 whole entry, looked up): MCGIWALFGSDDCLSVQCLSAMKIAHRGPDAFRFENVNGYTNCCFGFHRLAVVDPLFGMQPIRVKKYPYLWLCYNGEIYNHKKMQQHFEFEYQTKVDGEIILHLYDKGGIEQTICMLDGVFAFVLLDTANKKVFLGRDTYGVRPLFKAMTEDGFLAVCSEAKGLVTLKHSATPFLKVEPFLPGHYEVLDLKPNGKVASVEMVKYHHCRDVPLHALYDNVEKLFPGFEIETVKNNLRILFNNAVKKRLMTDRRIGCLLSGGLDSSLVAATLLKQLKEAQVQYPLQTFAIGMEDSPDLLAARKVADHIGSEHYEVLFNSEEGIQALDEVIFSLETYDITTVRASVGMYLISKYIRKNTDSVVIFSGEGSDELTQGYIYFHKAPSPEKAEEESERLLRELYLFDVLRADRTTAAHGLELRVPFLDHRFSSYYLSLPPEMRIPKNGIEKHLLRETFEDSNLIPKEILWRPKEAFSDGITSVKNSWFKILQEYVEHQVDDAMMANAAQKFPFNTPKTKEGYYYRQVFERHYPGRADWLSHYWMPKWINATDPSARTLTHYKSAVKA
# Chain of UniProt P31749 (P31749 whole entry, looked up): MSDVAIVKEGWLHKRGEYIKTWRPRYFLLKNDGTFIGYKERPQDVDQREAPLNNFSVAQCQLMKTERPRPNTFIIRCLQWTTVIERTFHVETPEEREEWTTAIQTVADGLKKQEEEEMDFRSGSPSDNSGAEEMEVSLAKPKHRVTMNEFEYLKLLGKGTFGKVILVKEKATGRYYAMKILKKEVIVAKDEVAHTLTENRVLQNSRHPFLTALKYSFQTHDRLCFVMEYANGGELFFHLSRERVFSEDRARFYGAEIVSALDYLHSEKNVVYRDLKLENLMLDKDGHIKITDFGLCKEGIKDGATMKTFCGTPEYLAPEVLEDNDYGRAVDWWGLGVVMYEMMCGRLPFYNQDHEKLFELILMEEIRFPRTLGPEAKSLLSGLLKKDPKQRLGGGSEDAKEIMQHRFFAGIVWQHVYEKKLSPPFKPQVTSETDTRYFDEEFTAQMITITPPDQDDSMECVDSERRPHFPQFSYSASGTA
# Chain of UniProt O43865 (O43865 whole entry, looked up): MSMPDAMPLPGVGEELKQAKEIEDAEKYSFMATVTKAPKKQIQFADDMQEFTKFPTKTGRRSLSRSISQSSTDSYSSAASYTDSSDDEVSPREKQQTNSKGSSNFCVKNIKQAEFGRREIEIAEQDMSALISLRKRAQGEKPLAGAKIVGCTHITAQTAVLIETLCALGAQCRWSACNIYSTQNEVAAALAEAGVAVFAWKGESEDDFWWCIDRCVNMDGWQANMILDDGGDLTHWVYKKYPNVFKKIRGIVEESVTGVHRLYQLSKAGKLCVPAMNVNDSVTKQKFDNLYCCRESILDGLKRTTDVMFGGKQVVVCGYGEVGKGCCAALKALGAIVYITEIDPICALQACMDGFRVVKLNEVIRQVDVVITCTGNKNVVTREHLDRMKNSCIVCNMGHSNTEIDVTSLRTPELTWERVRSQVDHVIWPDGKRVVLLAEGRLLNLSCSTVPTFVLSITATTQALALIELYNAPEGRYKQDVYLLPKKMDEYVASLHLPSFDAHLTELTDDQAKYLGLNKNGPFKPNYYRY
Target,log2 fold change [1],log2 fold change (crizotinib),log2 fold change [2],log2 fold change [3],log2 fold change (duvelisib),log2 fold change (gandotinib),log2 fold change (tozasertib),log2 fold change [4],log2 fold change (doramapimod),log2 fold change (ispinesib),log2 fold change (bafetinib),log2 fold change [5],log2 fold change (nilotinib),log2 fold change [6],log2 fold change (dasatinib),log2 fold change [7],log2 fold change [8],log2 fold change [9],log2 fold change (tipifarnib),log2 fold change (mubritinib)
ASH2L (UniProt Q9UBL3),0.008,0.126,0.046,0.058,0.028,0.004,0.068,0.02,-0.068,0.036,0,-0.013,-0.008,-0.041,-0.004,0.013,-0.07,-0.017,-0.041,-0.023
ADD2 (UniProt P35612),0.021,-0.005,0.022,-0.052,0.017,-0.042,-0.057,-0.029,0.016,0.088,0.012,0.011,0.022,-0.026,-0.033,-0.048,0.029,0.001,0.035,0.011
ARL1 (UniProt P40616),0.01,-0.073,0.094,-0.092,-0.004,-0.111,0.028,0.031,0.018,-0.064,0.114,0.205,-0.174,-0.017,-0.131,0.096,0.055,0.019,-0.123,-0.046
ATP12A isoform 2 (UniProt P54707),0.02,0.162,0.138,-0.087,0.067,-0.047,-0.027,-0.056,-0.004,0.137,0.026,0.011,0.02,-0.007,0.022,0.007,0.066,0.04,0.016,0.018
ABCB6 (UniProt Q9NP58),0.03,-0.457 (active),0.093,-0.057,0.015,-0.031,-0.017,-0.028,0.049,-0.207,-0.035,0.014,0.022,0.032,-0.001,0.024,0,-0.025,0.005,0.001
AKT1 (UniProt P31749),-0.013,-0.104,-0.188,0.135,-0.062,-0.144,0.032,0.298,-0.005,-0.03,0.041,0.004,0.033,-0.275,-0.416,-0.158,0.048,0,-0.136,0.033
BCLAF1 (UniProt Q9NYF8),-0.002,-0.06,0.089,-0.438 (active),0.017,-0.021,0.012,-0.01,0.035,0.164,-0.028,0.059,0.02,-0.609 (active),0.081,-0.14,-0.018,-0.065,-0.005,0.031
ACAP2 (UniProt Q15057),0.032,0.033,0.069,0.023,0.023,-0.07,0.026,0.047,-0.059,0.002,0.093,0.052,-0.006,-0.05,-0.04,0.051,-0.073,-0.051,-0.097,0.016
AHCYL1 (UniProt O43865),0.097,0.018,0.038,0.02,-0.005,0.02,0.007,-0.036,-0.045,-0.015,-0.009,-0.135,0.006,0.029,0.005,0.116,0.041,0.041,-0.014,-0.055
ASNS (UniProt P08243),0.003,-0.015,0.044,-0.045,0.025,0.002,-0.018,-0.016,-0.026,0.031,-0.055,0.02,0.002,0.021,0,-0.003,0.034,0.015,-0.033,0.012
ARHGAP1 (UniProt Q07960),0.011,0.154,0.038,-0.003,0.057,0.011,0.046,0,-0.039,0.235 (active),0.001,0.016,-0.019,-0.056,-0.101,0.007,-0.025,-0.008,-0.069,0.01
ARFGEF1 (UniProt Q9Y6D6),0.03,-0.135,0.022,0.052,0.021,-0.014,0.049,0.004,0.067,-0.024,0.052,0.006,-0.024,0.014,-0.026,0.008,0.005,0.047,0.009,-0.021
ARPP19 (UniProt P56211),-0.017,0.059,0.006,-0.106,-0.082,0.019,-0.031,-0.106,-0.037,0.048,-0.057,0.005,0.02,-0.041,0.045,-0.004,0.033,-0.022,-0.055,0.002
ATAD1 (UniProt Q8NBU5),0.004,0.021,-0.013,0.074,-0.032,0.144,-0.013,0.113,-0.003,-0.063,-0.007,0.048,0.02,-0.008,-0.033,-0.002,0.037,-0.026,0.014,-0.028
ABCC5 (UniProt O15440),0.045,-0.011,0.031,0.088,0.037,-0.05,-0.023,-0.011,-0.023,-0.071,-0.027,0.068,-0.21,-0.219 (active),-0.035,-0.015,0.017,0.053,-0.009,0.124
AKAP8L (UniProt Q9ULX6),-0.036,-0.049,-0.066,-0.1,-0.03,-0.007,0.039,0.092,0.047,-0.102,-0.078,-0.039,0.044,-0.02,-0.161,-0.052,-0.036,-0.14,0.039,0.003
